Experimental data as given in PubChem BioAssay AID1159580 (chemical genetic matrix, 2015).
About 2,000 (36%) of roughly 5,500 compounds were called active. Not shown: some 18% with an inconclusive outcome. No stated cut-off is given here; in the data, active means normalized growth mostly below about 0.91 (no sharp cut-off); inconclusive means no clear call, values can overlap the other calls; inactive means mostly above about 0.92. The list shows a part of the results.

Experiment: chemical genetic growth profiling, strain panel (AID 1159580);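 further: tested at 20 µM; growth read once vehicle control cultures reached saturation at 30 °C; 1 = growth at the plate median or of vehicle wells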
Conditions: growth OD

Measured: normalized growth

CC(=O)OC1CC(OC(C)=O)C2(C)C(CC(OC(C)=O)C3(C)C2CCC2(C)C(c4ccoc4)OC(=O)C4OC423)C1(C)C (stereo unspecified)
inactive: S. cerevisiae deletion strains, locus YAL013W, strain DEP1, stronger effect = lower value 0.995 | S. cerevisiae deletion strains, locus YBR021W, strain FUR4, stronger effect = lower value 0.986 | S. cerevisiae deletion strains, locus YBR229C, strain ROT2, stronger effect = lower value 0.984 | S. cerevisiae deletion strains, locus YCL029C, strain bik1, stronger effect = lower value 0.984 | S. cerevisiae deletion strains, locus YDL035C, strain GPR1, stronger effect = lower value 0.97 | S. cerevisiae deletion strains, locus YDL074C, strain BRE1, stronger effect = lower value 1.03 | S. cerevisiae deletion strains, locus YDL101C, strain DUN1, stronger effect = lower value 0.978 | S. cerevisiae deletion strains, locus YDL134C, strain PPH21, stronger effect = lower value 1 | S. cerevisiae deletion strains, locus YDL185W, strain tfp1, stronger effect = lower value 0.986 | S. cerevisiae deletion strains, locus YDL192W, strain arf1, stronger effect = lower value 0.99 | S. cerevisiae deletion strains, locus YDR101C, strain arx1, stronger effect = lower value 0.981 | S. cerevisiae deletion strains, locus YDR150W, strain NUM1, stronger effect = lower value 1 | S. cerevisiae deletion strains, locus YDR162C, strain NBP2, stronger effect = lower value 1.01 | S. cerevisiae deletion strains, locus YDR318W, strain mcm21, stronger effect = lower value 0.986 | S. cerevisiae deletion strains, locus YDR388W, stronger effect = lower value 0.988 | S. cerevisiae deletion strains, locus YDR502C, strain sam2, stronger effect = lower value 1 | S. cerevisiae deletion strains, locus YEL061C, strain CIN8, stronger effect = lower value 0.995 | S. cerevisiae deletion strains, locus YER110C, stronger effect = lower value 0.977 | S. cerevisiae deletion strains, locus YER155C, strain BEM2, stronger effect = lower value 0.976 | S. cerevisiae deletion strains, locus YER167W, strain BCK2, stronger effect = lower value 0.973 | S. cerevisiae deletion strains, locus YGL078C, strain dbp3, stronger effect = lower value 1 | S. cerevisiae deletion strains, locus YGL086W, strain mad1, stronger effect = lower value 0.99 | S. cerevisiae deletion strains, locus YGL248W, strain PDE1, stronger effect = lower value 1 | S. cerevisiae deletion strains, locus YGR078C, strain PAC10, stronger effect = lower value 1.04 | S. cerevisiae deletion strains, locus YGR135W, strain pre9, stronger effect = lower value 1.02 | S. cerevisiae deletion strains, locus YGR229C, strain SMI1, stronger effect = lower value 0.997 | S. cerevisiae deletion strains, locus YGR252W, strain gcn5, stronger effect = lower value 0.951 | S. cerevisiae deletion strains, locus YHR030C, strain SLT2, stronger effect = lower value 0.984 | S. cerevisiae deletion strains, locus YHR079C, strain IRE1 (second series), stronger effect = lower value 0.99 | S. cerevisiae deletion strains, locus YHR094C, strain hxt1, stronger effect = lower value 0.984 | S. cerevisiae deletion strains, locus YHR129C, strain ARP1, stronger effect = lower value 0.997 | S. cerevisiae deletion strains, locus YHR200W, strain rpn10, stronger effect = lower value 0.99 | S. cerevisiae deletion strains, locus YIL066C, strain RNR3, stronger effect = lower value 0.986 | S. cerevisiae deletion strains, locus YIL073C, strain SPO22, stronger effect = lower value 0.954 | S. cerevisiae deletion strains, locus YIL125W, strain kgd1, stronger effect = lower value 0.983 | S. cerevisiae deletion strains, locus YIR030C, strain dcg1, stronger effect = lower value 0.984 | S. cerevisiae deletion strains, locus YJL095W, strain BCK1, stronger effect = lower value 1.03 | S. cerevisiae deletion strains, locus YJL134W, strain LCB3, stronger effect = lower value 0.984 | S. cerevisiae deletion strains, locus YJL168C, strain set2, stronger effect = lower value 0.986 | S. cerevisiae deletion strains, locus YJL187C, strain SWE1 (second series), stronger effect = lower value 1.01 | S. cerevisiae deletion strains, locus YJR043C, strain POL32, stronger effect = lower value 0.98 | S. cerevisiae deletion strains, locus YJR075W, strain HOC1, stronger effect = lower value 1.01 | S. cerevisiae deletion strains, locus YKL009W, strain mrt4, stronger effect = lower value 0.971 | S. cerevisiae deletion strains, locus YKL068W, stronger effect = lower value 1 | S. cerevisiae deletion strains, locus YKL085W, strain MDH1 (second series), stronger effect = lower value 0.992 | S. cerevisiae deletion strains, locus YKL085W, strain MDH1, stronger effect = lower value 0.992 | S. cerevisiae deletion strains, locus YKL190W, strain CNB1, stronger effect = lower value 1 | S. cerevisiae deletion strains, locus YKR001C, strain vps1, stronger effect = lower value 1.01 | S. cerevisiae deletion strains, locus YLR039C, strain RIC1, stronger effect = lower value 0.929 | S. cerevisiae deletion strains, locus YLR058C, strain SHM2, stronger effect = lower value 0.984 | S. cerevisiae deletion strains, locus YLR102C, strain apc9, stronger effect = lower value 0.979 | S. cerevisiae deletion strains, locus YLR262C, strain YPT6, stronger effect = lower value 0.975 | S. cerevisiae deletion strains, locus YLR268W, strain sec22, stronger effect = lower value 1 | S. cerevisiae deletion strains, locus YLR330W, strain CHS5, stronger effect = lower value 0.989 | S. cerevisiae deletion strains, locus YLR342W, strain FKS1 (second series), stronger effect = lower value 0.941 | S. cerevisiae deletion strains, locus YLR371W, strain rom2, stronger effect = lower value 0.977 | S. cerevisiae deletion strains, locus YLR418C, strain cdc73, stronger effect = lower value 0.988 | S. cerevisiae deletion strains, locus YML016C, strain PPZ1, stronger effect = lower value 0.993 | S. cerevisiae deletion strains, locus YML032C, strain rad52, stronger effect = lower value 0.976 | S. cerevisiae deletion strains, locus YML124C, strain tub3, stronger effect = lower value 0.996 | S. cerevisiae deletion strains, locus YMR078C, strain ctf18, stronger effect = lower value 0.97 | S. cerevisiae deletion strains, locus YMR223W, strain ubp8, stronger effect = lower value 0.981 | S. cerevisiae deletion strains, locus YMR263W, strain SAP30, stronger effect = lower value 1.03 | S. cerevisiae deletion strains, locus YMR307W, strain GAS1, stronger effect = lower value 0.909 | S. cerevisiae deletion strains, locus YNL067W, strain RPL9B, stronger effect = lower value 1.03 | S. cerevisiae deletion strains, locus YNL128W, strain TEP1, stronger effect = lower value 0.995 | S. cerevisiae deletion strains, locus YNL153C, strain GIM3, stronger effect = lower value 1.04 | S. cerevisiae deletion strains, locus YNL233W, strain BNI4, stronger effect = lower value 0.999 | S. cerevisiae deletion strains, locus YNL250W, strain rad50, stronger effect = lower value 0.974 | S. cerevisiae deletion strains, locus YNL271C, strain bni1, stronger effect = lower value 0.988 | S. cerevisiae deletion strains, locus YNL298W, strain CLA4, stronger effect = lower value 0.985 | S. cerevisiae deletion strains, locus YNL307C, strain MCK1, stronger effect = lower value 0.965 | S. cerevisiae deletion strains, locus YNL322C, strain KRE1, stronger effect = lower value 0.986 | S. cerevisiae deletion strains, locus YNR052C, strain pop2, stronger effect = lower value 0.987 | S. cerevisiae deletion strains, locus YOL006C, strain TOP1, stronger effect = lower value 0.977 | S. cerevisiae deletion strains, locus YOL012C, strain htz1 1.14 | S. cerevisiae deletion strains, locus YOL147C, strain pex11, stronger effect = lower value 0.996 | S. cerevisiae deletion strains, locus YOR061W, strain CKA2, stronger effect = lower value 0.994 | S. cerevisiae deletion strains, locus YOR069W, strain VPS5, stronger effect = lower value 0.963 | S. cerevisiae deletion strains, locus YOR136W, strain idh2, stronger effect = lower value 0.981 | S. cerevisiae deletion strains, locus YOR144C, strain elg1, stronger effect = lower value 0.998 | S. cerevisiae deletion strains, locus YOR184W, strain ser1, stronger effect = lower value 0.959 | S. cerevisiae deletion strains, locus YOR316C, strain cot1, stronger effect = lower value 0.987 | S. cerevisiae deletion strains, locus YPL055C, strain LGE1, stronger effect = lower value 1.04 | S. cerevisiae deletion strains, locus YPL241C, strain CIN2, stronger effect = lower value 0.994 | S. cerevisiae deletion strains, locus YPR119W, strain clb2, stronger effect = lower value 0.992 | S. cerevisiae deletion strains, locus YPR141C, strain kar3, stronger effect = lower value 0.985 | S. cerevisiae deletion strains, locus YPR163C, strain tif3, stronger effect = lower value 0.992 | S. cerevisiae deletion strains, locus YPR167C, strain met16, stronger effect = lower value 0.992 | S. cerevisiae deletion strains, strain wtn01, stronger effect = lower value 0.996 | S. cerevisiae strains, strain wild type, stronger effect = lower value 0.983
